Laboratory results published in PubChem BioAssay AID1159580 (chemical genetic matrix, 2015).
The whole screen tested about 5,500 compounds, of which about 2,000 (36%) were called active. Roughly 18% stayed inconclusive and do not appear here. Rule as the data show it: active = normalized growth mostly below about 0.91 (no sharp cut-off); inconclusive = no clear call, values can overlap the other calls; inactive = mostly above about 0.92. Some of the results follow.

Assay: chemical genetic growth profiling, strain panel (AID 1159580);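 also: tested at 20 µM; growth read once vehicle control cultures reached saturation at 30 °C; 1 = growth at the plate median or of vehicle wells; lower values mean less growth of the strain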
Conditions: growth OD
[1] = S. cerevisiae deletion strains, locus YDL101C, strain DUN1, active compounds read low
[2] = S. cerevisiae deletion strains, locus YHR030C, strain SLT2, active compounds read low

Measured: normalized growth

CC(=O)N/C(=C/c1ccc2c(c1)OCO2)C(=O)O
inactive: S. cerevisiae deletion strains, locus YAL013W, strain DEP1, active compounds read low 1.01 | S. cerevisiae deletion strains, locus YBR229C, strain ROT2, active compounds read low 1 | S. cerevisiae deletion strains, locus YCL061C, strain MRC1, active compounds read low 1.02 | [1] 1 | S. cerevisiae deletion strains, locus YDR150W, strain NUM1, active compounds read low 0.915 | S. cerevisiae deletion strains, locus YEL061C, strain CIN8, active compounds read low 1.02 | S. cerevisiae deletion strains, locus YGR078C, strain PAC10, active compounds read low 1 | S. cerevisiae deletion strains, locus YGR229C, strain SMI1, active compounds read low 1.02 | [2] 1.06 | S. cerevisiae deletion strains, locus YHR087W, strain rtc3, active compounds read low 1 | S. cerevisiae deletion strains, locus YJL187C, strain SWE1, active compounds read low 1.01 | S. cerevisiae deletion strains, locus YJR043C, strain POL32, active compounds read low 1.01 | S. cerevisiae deletion strains, locus YJR075W, strain HOC1, active compounds read low 1.02 | S. cerevisiae deletion strains, locus YKL190W, strain CNB1, active compounds read low 1.01 | S. cerevisiae deletion strains, locus YLR039C, strain RIC1, active compounds read low 1.07 | S. cerevisiae deletion strains, locus YLR058C, strain SHM2 (second series), active compounds read low 1.01 | S. cerevisiae deletion strains, locus YLR085C, strain ARP6, active compounds read low 1.02 | S. cerevisiae deletion strains, locus YLR262C, strain YPT6, active compounds read low 1.07 | S. cerevisiae deletion strains, locus YML094W, strain GIM5, active compounds read low 1.01 | S. cerevisiae deletion strains, locus YMR219W, strain ESC1, active compounds read low 1 | S. cerevisiae deletion strains, locus YMR263W, strain SAP30, active compounds read low 1.01 | S. cerevisiae deletion strains, locus YNL153C, strain GIM3, active compounds read low 1.01 | S. cerevisiae deletion strains, locus YNL298W, strain CLA4 (second series), active compounds read low 1.01 | S. cerevisiae deletion strains, locus YNL322C, strain KRE1, active compounds read low 1 | S. cerevisiae deletion strains, locus YNR030W, strain Alg12, active compounds read low 1.01 | S. cerevisiae deletion strains, locus YOL006C, strain TOP1, active compounds read low 1.04 | S. cerevisiae deletion strains, locus YPL055C, strain LGE1, active compounds read low 0.87 | S. cerevisiae deletion strains, locus YPL241C, strain CIN2, active compounds read low 1 | S. cerevisiae deletion strains, locus YPR135W, strain CTF4, active compounds read low 0.998 | S. cerevisiae strains, strain wild type, active compounds read low 1.02

CSc1ccc(/C=C(\C)[N+](=O)[O-])cc1
active: S. cerevisiae deletion strains, locus YAR019C, strain CDC15, active compounds read low 0.0932 | S. cerevisiae deletion strains, locus YBL105C, strain PKC1, active compounds read low 0.0831 | S. cerevisiae deletion strains, locus YBR135W, strain CKS1, active compounds read low 0.0817 | S. cerevisiae deletion strains, locus YBR136W, strain MEC1, active compounds read low 0.0817 | S. cerevisiae deletion strains, locus YBR160W, strain CDC28, active compounds read low 0.0827 | S. cerevisiae deletion strains, locus YDL017W, strain CDC7, active compounds read low 0.0813 | S. cerevisiae deletion strains, locus YDL028C, strain MPS1, active compounds read low 0.0841 | [1] 0.1 | S. cerevisiae deletion strains, locus YDL108W, strain KIN28, active compounds read low 0.0841 | S. cerevisiae deletion strains, locus YDL214C, strain PRR2, active compounds read low 0.0925 | S. cerevisiae deletion strains, locus YDR052C, strain DBF4, active compounds read low 0.103 | S. cerevisiae deletion strains, locus YDR054C, strain cdc34, active compounds read low 0.0952 | S. cerevisiae deletion strains, locus YDR226W, strain ADK1, active compounds read low 0.09 | S. cerevisiae deletion strains, locus YDR477W, strain SNF1, active compounds read low 0.104 | S. cerevisiae deletion strains, locus YER123W, strain YCK3, active compounds read low 0.0983 | S. cerevisiae deletion strains, locus YER133W, strain GLC7, active compounds read low 0.0958 | S. cerevisiae deletion strains, locus YFL009W, strain cdc4, active compounds read low 0.0931 | S. cerevisiae deletion strains, locus YFL029C, strain CAK1, active compounds read low 0.0921 | S. cerevisiae deletion strains, locus YFR003C, strain YPI1, active compounds read low 0.0893 | S. cerevisiae deletion strains, locus YFR019W, strain FAB1, active compounds read low 0.092 | S. cerevisiae deletion strains, locus YFR028C, strain CDC14, active compounds read low 0.0831 | S. cerevisiae deletion strains, locus YGR040W, strain KSS1, active compounds read low 0.103 | S. cerevisiae deletion strains, locus YGR052W, strain FMP48, active compounds read low 0.138 | S. cerevisiae deletion strains, locus YGR092W, strain DBF2, active compounds read low 0.105 | [2] 0.132 | S. cerevisiae deletion strains, locus YHR079C, strain IRE1, active compounds read low 0.122 | S. cerevisiae deletion strains, locus YHR082C, strain KSP1, active compounds read low 0.141 | S. cerevisiae deletion strains, locus YHR205W, strain SCH9, active compounds read low 0.00725 | S. cerevisiae deletion strains, locus YIL147C, strain SLN1, active compounds read low 0.0876 | S. cerevisiae deletion strains, locus YJL095W, strain BCK1, active compounds read low 0.142 | S. cerevisiae deletion strains, locus YJL157C, strain FAR1, active compounds read low 0.084 | S. cerevisiae deletion strains, locus YJR016C, strain ILV3, active compounds read low 0.0861 | S. cerevisiae deletion strains, locus YJR066W, strain TOR1 (second series), active compounds read low 0.0953 | S. cerevisiae deletion strains, locus YJR066W, strain TOR1, active compounds read low 0.158 | S. cerevisiae deletion strains, locus YKL048C, strain ELM1, active compounds read low 0.106 | S. cerevisiae deletion strains, locus YKL067W, strain YNK1, active compounds read low 0.0912 | S. cerevisiae deletion strains, locus YKL101W, strain HSL1, active compounds read low 0.103 | S. cerevisiae deletion strains, locus YKL193C, strain SDS22, active compounds read low 0.0867 | S. cerevisiae deletion strains, locus YKL203C, strain TOR2, active compounds read low 0.115 | S. cerevisiae deletion strains, locus YLR113W, strain HOG1, active compounds read low 0.176 | S. cerevisiae deletion strains, locus YLR133W, strain CKI1, active compounds read low 0.0883 | S. cerevisiae deletion strains, locus YLR403W, strain SFP1, active compounds read low -0.00294 | S. cerevisiae deletion strains, locus YML070W, strain DAK1, active compounds read low 0.0932 | S. cerevisiae deletion strains, locus YMR001C, strain CDC5, active compounds read low 0.0857 | S. cerevisiae deletion strains, locus YMR205C, strain PFK2 (second series), active compounds read low 0.0912 | S. cerevisiae deletion strains, locus YMR277W, strain FCP1, active compounds read low 0.0923 | S. cerevisiae deletion strains, locus YNL006W, strain LST8, active compounds read low 0.088 | S. cerevisiae deletion strains, locus YNL020C, strain ARK1, active compounds read low 0.0937 | S. cerevisiae deletion strains, locus YNL161W, strain CBK1, active compounds read low 0.0836 | S. cerevisiae deletion strains, locus YNL183C, strain NPR1, active compounds read low 0.129 | S. cerevisiae deletion strains, locus YNL207W, strain RIO2, active compounds read low 0.0937 | S. cerevisiae deletion strains, locus YNL222W, strain SSU72, active compounds read low 0.0888 | S. cerevisiae deletion strains, locus YNL307C, strain MCK1 (second series), active compounds read low 0.103 | S. cerevisiae deletion strains, locus YOL078W, strain AVO1, active compounds read low 0.0847 | S. cerevisiae deletion strains, locus YOL136C, strain PFK27, active compounds read low 0.0905 | S. cerevisiae deletion strains, locus YOR061W, strain CKA2, active compounds read low 0.0875 | S. cerevisiae deletion strains, locus YOR119C, strain RIO1, active compounds read low 0.109 | S. cerevisiae deletion strains, locus YOR231W, strain MKK1, active compounds read low 0.137 | S. cerevisiae deletion strains, locus YOR329C, strain SCD5, active compounds read low 0.0819 | S. cerevisiae deletion strains, locus YPL031C, strain PHO85, active compounds read low 0.11 | S. cerevisiae deletion strains, locus YPL153C, strain RAD53, active compounds read low 0.112 | S. cerevisiae deletion strains, locus YPL204W, strain HRR25, active compounds read low 0.0976 | S. cerevisiae deletion strains, locus YPL209C, strain IPL1, active compounds read low 0.0829 | S. cerevisiae deletion strains, locus YPL256C, strain CLN2, active compounds read low 0.156 | S. cerevisiae deletion strains, locus YPR025C, strain CCL1, active compounds read low 0.0822 | S. cerevisiae deletion strains, locus YPR106W, strain ISR1, active compounds read low 0.0856 | S. cerevisiae deletion strains, locus YPR111W, strain DBF20, active compounds read low 0.188 | S. cerevisiae deletion strains, strain NNK1, active compounds read low 0.0909 | S. cerevisiae deletion strains, strain TSCII, active compounds read low 0.0882
